Laboratory results as given in PubChem BioAssay AID651864 (Broad Institute, 2012).
Measured potencies and affinities stand elsewhere. Activity calls are given as the source filed them. No rule for the calls is given here.

Test: HeLa cell cytotoxicity, dose response, cytotoxicity control, 24 h, plate reader, powder samples, set 3 (AID 651864)
Conditions: HeLa viability, CellTiter-Glo ATP luminescence; series mostly up to 80 µM; activity change, negative = cytotoxicity: at the top concentration

| SMILES | activity change, negative = cytotoxicity | outcome |
| --- | --- | --- |
| Cc1ccc(Cn2nnnc2NCc2ccc(N3CCCC3)cc2)cc1 | 17.3% (inactive) |  |
| O=C(NCc1ccc(-c2ccccc2)cc1)C1CCCC1 | 8.16% (inactive) |  |
| CCn1nnnc1NCc1cccc(OC)c1 | 12.2% (inactive) |  |
| Fc1ccc(Cn2nnnc2NCc2ccc(N3CCCC3)cc2)cc1 | 28.2% (inactive) |  |
| Cc1ccccc1CC(=O)NC1CCCC1 | 1.63% (inactive) |  |
| CC(C)(C)OC(=O)N1CC(NC(=O)Cc2ccc(-c3ccccc3)cc2)C1 | 10.6% (inactive) |  |
| O=C(Cc1cccc(OC(F)(F)F)c1)NC1CCCC1 | 2.97% (inactive) |  |
| CCn1nnnc1NCc1ccccc1N1CCCC1 | -2.38% (inactive) |  |
| O=C(Cc1ccc(-c2ccccc2)cc1)NC1CCCC1 |  | inactive |
